According to PubChem BioAssay:

Biological target: Follistatin-related protein 3 (Homo sapiens) (UniProt O95633)
Test: compounds binding follistatin-related protein 3 – biochemical, small-molecule microarray, 635 nm fluorescence, primary screen (AID 1105);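 further: score merges emission near 667 nm and signal to noise per printed spot across three slides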
Conditions: FSTL3 binding, higher = more signal

Sequence of Follistatin-related protein 3 (Homo sapiens) (O95633 whole entry, looked up): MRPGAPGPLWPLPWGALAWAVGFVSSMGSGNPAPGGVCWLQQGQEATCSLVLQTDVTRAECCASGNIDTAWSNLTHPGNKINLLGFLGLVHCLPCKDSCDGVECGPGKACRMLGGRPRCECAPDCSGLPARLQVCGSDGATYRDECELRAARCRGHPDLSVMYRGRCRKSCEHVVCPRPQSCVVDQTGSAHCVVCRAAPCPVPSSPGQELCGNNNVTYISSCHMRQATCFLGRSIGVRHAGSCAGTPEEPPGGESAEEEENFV

SMILES | composite z-score
CC(C)C(=C=CC[C@@H](O)c1cccc(OCCO)c1)C[C@@H](O)COCc1ccccc1 | 0.178
COC(=O)[C@@]1(Cc2ccccc2)[C@H]2c3cc(C(=O)N4CCCC4)n(CCSCCO)c3C[C@H]2CN1C(=O)c1ccccc1 | 0.414
CCOC(=O)C1=C[C@@H](C(C)(C)C)N(S(=O)(=O)c2ccc(C)cc2)[C@H]1c1cccc(Cl)c1 | 1.36
C=C[C@H](C)[C@H](OC(=O)Nc1ccc(OC)cc1)c1ccc(OCCO)cc1 | -0.844
C[C@]1(C(=O)O)c2ccccc2C(=O)N(Cc2ccc(OC(F)(F)F)cc2)[C@H]1c1ccc(CO)cc1 | -0.0953

Biological target: Dickkopf-related protein 1 (Homo sapiens) (UniProt O94907)
Sequence (O94907 whole entry, looked up): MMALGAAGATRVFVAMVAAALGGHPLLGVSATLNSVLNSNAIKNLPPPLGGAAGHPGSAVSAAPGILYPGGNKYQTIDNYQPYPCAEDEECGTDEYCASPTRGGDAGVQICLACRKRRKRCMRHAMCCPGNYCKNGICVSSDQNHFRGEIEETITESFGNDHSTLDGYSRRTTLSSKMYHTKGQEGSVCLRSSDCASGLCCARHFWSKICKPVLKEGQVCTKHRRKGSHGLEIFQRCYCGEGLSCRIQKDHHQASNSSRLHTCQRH
Test: small molecules binding DKK1 protein – biochemical, small-molecule microarray, 635 nm fluorescence scan, primary screen (AID 1106);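 further: score merges emission near 667 nm with signal to noise over three replicate slides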
Conditions: higher = more signal

SMILES | composite z-score
COc1cc(NN2C(C(O)c3ccc(I)cc3)C=CC3C(=O)N(c4ccccc4)C(=O)C32)cc(OC)c1OC (configuration not stated) | -0.305
CN(C)CCCC[C@@H]1NC(=O)[C@@H]2C[C@H](C(=O)O)[C@H](c3cccc(OCCO)c3)N2C1=O | 0.333
CN1C(=O)C2C=CC(C(O)c3cc(C(F)(F)F)cc(C(F)(F)F)c3)N(Nc3ccccc3)C2C1=O (configuration not stated) | -0.887
C=C(/C(=C/C[C@H](OC(=O)c1ccncc1)c1ccccc1OCCO)c1cnc2ccccc2c1)C(C)C | 1.07
COC(=O)[C@@]1(Cc2ccccc2CN=[N+]=[N-])N=C(c2ccc(OCCCO)cc2)O[C@H]1c1ccccc1 | -0.459
C=CCC(OC(C)=O)[C@@H]1[C@@H](N(Cc2cccc3ccccc23)C(=O)c2ccc(-c3ccccc3)cc2)c2cc(OCCCO)ccc2N1C(=O)c1ccc(-c2ccccc2)cc1 (some centres not stated) | -0.242
COC(=O)[C@@]1(Cc2ccc(F)cc2)[C@H]2c3cc(C(=O)N(C)C)n(Cc4c(CO)[nH]cc(C)c4=O)c3C[C@H]2CN1C(=O)c1ccccc1 | -0.12
